# Fam108B inh – Fam108B inhibition, counter-screen for RBBP9 inhibitors; actives 0.33% (n = 300,000); inhibition, % at 9.51 µM; recombinant Fam108B, FP-Rh probe fluorescence polarization;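 active = inhibition above the screen mean inhibition plus 3 SD, computed separately per campaign, cut at about 18% in these data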;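 also: inhibitors lower polarization as less probe binds the enzyme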
# LYPLA1 inh – counter-screen for PME1 inhibitors: inhibitors of human LYPLA1; inhibition, % at 5.9 µM; recombinant LYPLA1, FP-Rh probe fluorescence polarization; actives 0.16% (n = 320,000);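 active = inhibition above the mean of all tested compounds plus 3 SD, set per campaign, cut at about 14% in these data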;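 also: inhibitors block serine hydrolase probe labeling of LYPLA1 so polarization falls; 0% = enzyme with DMSO and 100% = wells lacking LYPLA1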
# LYPLA2 inh – counter-screen for PME1 inhibitors: inhibitors of human LYPLA2. O95372. recombinant LYPLA2, FP-Rh probe fluorescence polarization. inhibition, % at 5.9 µM. actives 0.38% (n = 320,000). AID 2177;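 active = inhibition above the screen-wide mean plus 3 SD, limit set per campaign, cut at about 26% in these data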;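 also: 0% = LYPLA2 with DMSO and 100% = wells lacking LYPLA2 enzyme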
# Target sequence (O95372 whole entry, looked up): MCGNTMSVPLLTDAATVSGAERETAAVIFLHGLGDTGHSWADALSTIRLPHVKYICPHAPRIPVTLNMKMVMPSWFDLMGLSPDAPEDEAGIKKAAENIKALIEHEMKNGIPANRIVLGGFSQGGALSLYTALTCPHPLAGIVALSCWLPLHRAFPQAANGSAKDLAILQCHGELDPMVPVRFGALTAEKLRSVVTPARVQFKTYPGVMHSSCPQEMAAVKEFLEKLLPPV
# GSTO1 counter – blocks human GSTO1 in RBBP9 counter-screen. inhibition, % at 5.96 µM. P78417. actives 1.1% (n = 300,000). recombinant GSTO1, activity-based probe fluorescence polarization;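 active = inhibition above the campaign mean inhibition plus 3 SD, cut at about 35% in these data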;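 also: 0% = GSTO1-1 with DMSO and 100% = wells lacking GSTO1-1 enzyme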
# PAD4 inh – inhibitors of human PAD4; Q9UM07; actives 0.41% (n = 330,000); recombinant PAD4, RCA probe fluorescence polarization; inhibition, % at 6.36 µM;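 active = percent inhibition above a cutoff equal to the mean of all tested compounds plus 3 SD, cut at about 15% in these data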;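 also: 0% = PAD4 with RCA probe and DMSO and 100% = probe without PAD4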
# PME-1 inh – PME-1 (human) inhibition | Q9Y570 | recombinant PME-1, FP-Rh probe fluorescence polarization | inhibition, % at 5.9 µM | actives 0.53% (n = 320,000) | AID 2130;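 active = inhibition above the campaign mean of all compounds plus 3 SD, cut at about 26% in these data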;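 also: competitive labeling of PME-1 active site by serine hydrolase directed probe; 0% = PME-1 with DMSO and 100% = wells lacking PME-1 enzyme; inhibitors block probe labeling so polarization falls and inhibition rises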
# PAD4 confirm – PAD4 (human) inhibition, confirmed | actives 28% (n = 1,200) | shares compounds with PAD4 inh | recombinant PAD4, RCA probe fluorescence polarization | inhibition, % at 6.36 µM;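 active = mean inhibition across replicates above the hit cutoff set by the earlier primary screen, cut at about 15% in these data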;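 also: inhibitors block active-site labeling by the probe so polarization falls; 0% = PAD4 with probe and DMSO and 100% = probe without PAD4 enzyme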
# Active calls of the source: *; · = no result given. Most compounds without a hit are left out; they make up all but 1.8% or so of the library.
SMILES,Fam108B inh,LYPLA1 inh,LYPLA2 inh,GSTO1 counter,PAD4 inh,PME-1 inh,PAD4 confirm
Cc1cc2oc(=O)sc2cc1NS(=O)(=O)c1ccccc1,1,-2,-5,28,20*,-8,-5
CC(=O)Nc1ccc(SCC(=O)c2ccc(Br)s2)cc1,3,-3,-3,12,35*,-4,12
O=[N+]([O-])c1ccc2[nH]c(O)c(N=NC3CCS(=O)(=O)C3)c2c1 (stereo not drawn),-3,0,-2,6,1,0,·
CN(C)c1ccc(N/C=C/C(=O)c2ccc(F)cc2)cc1,-3,-2,2,45*,31*,7,-2
COc1ccc(CNC(=O)c2nnn(-c3cccc(C(F)(F)F)c3)c2N)cc1,3,1,0,2,-1,1,·
C=CCN(Cc1cccc(OC)c1OC)C(=O)Oc1ccccc1,·,2,2,·,-3,-2,·
O=c1[nH]c(N2CCOCC2)cc2ccccc12,2,-2,3,25,20*,3,-7
Cc1ccc(N2C(=O)CSC23C(=O)Nc2ccccc23)cc1 (stereo not drawn),-3,-3,4,2,16*,-1,19*
Cc1cc2cc(CNS(=O)(=O)c3ccccc3)ccc2n1C,6,3,-3,5,18*,3,1
CC(=O)Nc1cn(-c2ccccc2)nc1-c1ccccc1,-2,-2,-5,5,-4,-9,·
C=C(C)C(=O)NC1=NN(c2ccccc2)C(=O)C1,1,-5,-4,8,5,-5,·
O=C(NCCc1ccccc1)C1COc2ccccc2O1 (stereo not drawn),3,-3,-9,0,5,12,·
COc1cccc(C2C(C(=O)Nc3ccccc3)=C(C)N=c3s/c(=C/c4ccc(OCC(=O)O)cc4)c(=O)n32)c1 (stereo not drawn),-13,-9,-11,-10,19*,-14,3
CC(=O)c1ccc(N2CCN(C(=O)c3ccc4ccccc4n3)CC2)cc1,2,-1,1,3,-3,-2,·
O=C(c1ccco1)N1CCN(c2ccc(N3CCCCC3)nn2)CC1,-3,5,3,0,-6,1,·
O=C(O)c1ccccc1Sc1c([N+](=O)[O-])cc(C(F)(F)F)cc1[N+](=O)[O-],5,2,1,36*,45*,-2,26*
Cc1[nH]c2ccccc2c1/C=N/Nc1nncn1N,-2,0,1,23,35*,4,7
Cc1cc2cc(CNC(=O)C(C)Oc3ccccc3)ccc2n1C (stereo not drawn),9,11,7,11,29*,14,4
CCN(CC)c1nc(N)nc(NS(=O)(=O)c2ccc(Cl)cc2)n1,-3,5,3,7,27*,-1,4
COc1cc(N2C(=O)CSC23C(=O)Nc2ccccc23)cc(OC)c1OC (stereo not drawn),-2,0,5,-6,15*,0,16*
CCCCC1=CC2=C(c3ccco3)C(=O)C(C)(OC(=O)c3ccc(OC)cc3)C(=O)C2=CN1CCc1ccccn1 (stereo not drawn),10,0,1,6,28*,3,7
CC1=NN(c2ccc(Cl)cc2)C(=O)C1C(c1ccccc1O)c1c(C)[nH]n(-c2ccc(Cl)cc2)c1=O (stereo not drawn),17,7,21,72*,67*,12,-8
O=[N+]([O-])c1ccc(-c2nc(C(Cl)Cl)c3ccccc3n2)cc1,-4,-1,-5,-7,1,1,·
Cc1cc2c(c(=O)o1)C(c1ccc([N+](=O)[O-])o1)C(C#N)=C(N)O2 (stereo not drawn),6,7,10,23,27*,12,2
CN(C)S(=O)(=O)c1ccc(N2CCCC2)c(C(=O)OCC(=O)NC2(C#N)CCCCC2)c1,-1,1,3,0,-4,1,·

# Screening results: PubChem BioAssay, The Scripps Research Institute Molecular Screening Center
